Sampled rows, rich in hits. Any-hit rate of the full collection: about 4.6%.
TRHR PAM: qHTS for Small Molecule Agonists and Allosteric Enhancers of Human TRH Receptor: Primary Screen for Enhancers | Thyrotropin-releasing hormone receptor (Homo sapiens), P34981 | TRHR cells, fluo-8 calcium fluorescence, EC20 TRH enhancement | enhancement, % at 2 µM | hit rate 0.66% among 360,000 | AID 493056, 2011; in the data active means enhancement above about 30%; further: 0% is about no effect
Target sequence (P34981 whole entry, looked up): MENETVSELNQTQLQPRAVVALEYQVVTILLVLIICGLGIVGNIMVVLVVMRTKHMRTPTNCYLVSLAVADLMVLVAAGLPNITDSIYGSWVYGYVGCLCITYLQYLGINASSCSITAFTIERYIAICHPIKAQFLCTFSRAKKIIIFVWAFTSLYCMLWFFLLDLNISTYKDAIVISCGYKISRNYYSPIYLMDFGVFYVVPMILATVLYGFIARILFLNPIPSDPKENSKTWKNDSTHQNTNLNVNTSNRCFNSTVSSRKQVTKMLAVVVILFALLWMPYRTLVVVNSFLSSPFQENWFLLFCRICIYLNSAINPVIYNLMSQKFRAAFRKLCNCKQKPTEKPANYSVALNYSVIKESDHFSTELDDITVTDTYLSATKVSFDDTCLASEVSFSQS
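TRHR-expressing cells loaded with fluo-8 calcium dye were read kinetically (ex 480/em 530) during compound addition, then stimulated with an EC20 of TRH (10 nM final). Enhancement of the Gq-mediated intracellular calcium response was scored.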
D1 ag: Allosteric Agonists of the Human D1 Dopamine Receptor: qHTS. D(1A) dopamine receptor (Homo sapiens), P21728. AID 504660, 2011. HEK293 T-REx D1 cells, calcium flux, agonist mode. hit rate 1% among 360,000. activation, % at 2 µM; further: 0% is about no effect
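Agonism was scored from calcium flux recorded over 180 s (1 read/s) after pintool compound addition, following a 10-cycle baseline. Cells were inducible force-coupled HEK293 TREx D1, plated overnight at 30 C and loaded with no-wash calcium dye.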
TRHR agonist: qHTS for Small Molecule Agonists and Allosteric Enhancers of Human TRH Receptor: Primary Screen for Agonists | Thyrotropin-releasing hormone receptor (Homo sapiens), P34981 | hit rate 0.18% among 360,000 | activation, % at 2 µM | TRHR cells, calcium flux fluo-8, FDSS agonist mode; further: 0% is about no effect
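Read-out: compound-evoked intracellular calcium rise in TRHR cells, fluo-8 dye, kinetic FDSS fluorescence at 1 s/cycle following a 10-cycle baseline. Cells cultured overnight before dye loading (30 min–1.5 h, RT).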
D1 potentiator: Potentiators of Human D1 Dopamine Receptor: qHTS. HEK293 TREx D1 cells, calcium flux, dopamine EC20 potentiation. potentiation, % at 10 µM. D(1A) dopamine receptor (Homo sapiens), P21728. hit rate 0.036% among 360,000. AID 504651, 2011; in the data active means potentiation above about 30%; further: 0% is about no effect
D1 antag: Antagonist of Human D 1 Dopamine Receptor: qHTS. D(1A) dopamine receptor (Homo sapiens), P21728. HEK293 TREx D1 cells, calcium flux, dopamine EC80; active compounds read low. activity change, negative = inhibition, % at 10 µM. hit rate 3.2% among 360,000; in the data active means activity change below about -30%; further: on the % scale 0 is the no-effect control and ±100 the full control effect
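Kinetic fluorescence of a calcium dye serves as the read-out. D1-expressing Hek293 Trex cells, induced overnight at 30 C, are exposed to compound for 180 s before an EC80 dopamine addition, then read 180 s further.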
* hit, by the source's call; nt = not tested or not shown. Unless noted, no stated cut-off is given here; in the data, active means activation above about 30%; inactive means the rest.

SMILES	TRHR PAM	D1 ag	TRHR agonist	D1 potentiator	D1 antag
COc1ccccc1NS(=O)(=O)c1cc(NC(C)=O)ccc1N1CCCCC1	-2	4	2	6	11
CCCCc1n[nH]c2c1/C(=N/O)CC(C)(C)C2	0	1	0	-8	-8
O=C(NCC(c1ccco1)S(=O)(=O)c1ccc(Cl)cc1)c1ccccc1F (stereo not drawn)	3	0	1	-2	-4
Oc1ccc(CCNc2c3ccccc3nc3ccccc23)cc1O	-12	12	0	6	-51*
O=C(CC1C(=O)N(c2ccccc2)C(=O)N1Cc1ccc(F)cc1)Nc1cccc(F)c1 (stereo not drawn)	-7	1	0	-1	-4
N#Cc1cccc(NC(=O)COC(=O)Cn2nc(-c3ccccc3)oc2=O)c1	-8	18	0	nt	-85*
COc1cc(NC(=O)c2c(F)c(F)c(OC)c(F)c2F)ccc1NC(=O)c1cccs1	-9	3	0	-12	-46*
CNS(=O)(=O)c1cccc(C(=O)OC2CCOC2=O)c1 (stereo not drawn)	-3	7	1	nt	-10
O=C(Cn1cnc2ccccc2c1=O)N1CCN(c2ccccc2)CC1	2	1	0	-7	-36*
CCc1ccccc1N(CC)C(=O)c1c(C)oc2ncnc(N3CCOCC3)c12	-9	0	0	4	0
Cc1ccc(NC(=O)C2C3CCC(O3)C2C(=O)O)c(Br)c1 (stereo not drawn)	5	2	0	0	9
CCCCCCCNC(=O)C1(CC2CC(c3ccccc3)=NO2)CCN(C(=O)OC(C)(C)C)CC1 (stereo not drawn)	0	3	1	-10	-37*
O=c1c(S(=O)(=O)c2ccccc2)cn(Cc2ccc(F)cc2)c2cc(N3CCCCC3)c(F)cc12	-3	2	0	-1	-44*
CC(C)Cn1c(N)c(C(=O)COC(=O)C2CCCCC2)c(=O)n(C)c1=O	2	14	1	2	-38*
CCC1(c2ccc(F)cc2)NC(=O)N(CC(=O)N2c3ccccc3CC2C)C1=O (stereo not drawn)	0	85*	6	5	4
Nc1nonc1C(=O)NCCNCc1cc(Br)ccc1OCc1ccc(F)cc1	1	15	0	-3	-37*
COc1ccc(-c2nn(-c3cccc(F)c3)c3c2cnc2cc(OC)c(OC)cc23)cc1	-3	1	-1	0	-1
NC(=O)CSc1nnc2sc3ccccc3n12	14	1	0	32*	-15
COc1ccc2nc3sc(C(=O)N4CCN(c5ccccc5)CC4)cc3cc2c1	10	1	0	-1	-59*
CCOC(=O)c1c(NC(C)=O)c2c3c(sc2n1Cc1cc(C)ccc1C)CCCC3	9	-1	0	0	-20
COc1ccccc1-c1ccc(SCc2ccccc2)nn1	6	5	0	-4	-23
Cc1ccc(C)c(S(=O)(=O)N2CCN(C(=O)c3ccc(OCc4c(C)noc4C)cc3)CC2)c1	11	10	0	-1	-31*
Cc1ccc(S(=O)(=O)NCC(=O)NCCc2c[nH]c3ccccc23)cc1C	34*	0	-1	-3	-1
COc1ccc(CNC(=O)Cn2c(SCC(=O)N(C)c3ccccc3)nc3ccccc32)cc1	-8	8	0	2	-6
FC(F)(F)c1ccccc1NC(=S)N1CCCCCC1	0	-1	0	-2	6
CC1CCc2nc(NC(=O)c3ccc(N4C(=O)CCC4=O)cc3)sc2C1 (stereo not drawn)	10	2	0	0	7
Cc1cc(C(=O)OCC(=O)NCc2cccs2)c2ccccc2n1	0	8	0	-1	-31*
Cc1csc(NC(=O)c2cc(-c3ccco3)nc3ccccc23)n1	6	-1	-2	-6	-31*
COc1ccc(CC(=O)Nc2c(C(=O)N3CCN(c4ccccc4OC)CC3)oc3ccccc23)cc1OC	-14	3	0	-4	-6
Cc1ccc(/C=[N+](\[O-])c2ccc(N(C)C)cc2)c2nsnc12	-3	37*	16	3	-5

Screening data as filed in PubChem BioAssay.
